The results in this text go back to PubChem BioAssay.

The nature of the first assay: probe aShh binding to arrayed compounds – biochemical, biotinylated probe, 635/667 nm fluorescence, primary screen (AID 1114).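 Note: probe is biotin-labelled aShh protein from a stem cell growth factor screen; measures binding of labelled protein to compounds printed on the slide; score merges feature fluorescence at 667 nm with signal-to-noise.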 The settings on record: small-molecule microarray, higher = more signal.
Consider `COc1ccc(C#Cc2ccc3c(c2)[C@]2(C(=O)N3)[C@H](C(=O)Nc3nc4ccccc4s3)[C@H]3C(=O)O[C@H](c4ccccc4)[C@H](c4ccccc4)N3[C@@H]2c2ccccc2OCCO)cc1`, for which the composite z-score was -0.282.

On to `C=CCNC(=O)[C@@H]1[C@H]2C(=O)O[C@H](c3ccccc3)[C@H](c3ccccc3)N2[C@H](c2ccc(OCCO)cc2)[C@@]12C(=O)N(C(=O)OCCOC)c1ccc(C#CCCO)cc12`, for which the composite z-score was -0.0769. For `COCC(=C=CC[C@@H](O)c1cccc(OCCO)c1)CCO`, the composite z-score was -0.372.

For the compound `COCCOC(=O)N1C(=O)[C@@]2(c3cc(C#CC4(O)CCCCCC4)ccc31)[C@H](C(=O)N1CCN(c3ncccn3)CC1)[C@H]1C(=O)O[C@H](c3ccccc3)[C@H](c3ccccc3)N1[C@@H]2c1ccccc1OCCO`, the composite z-score worked out at 0.116. On the same count and under the same terms, next, `[N-]=[N+]=Nc1ccccc1C[C@]1(C(=O)O)N=C(c2ccc(OCCCO)cc2)O[C@H]1c1ccccc1N=[N+]=[N-]`: -0.0263; `NC(=O)NCC#Cc1ccc2c(c1)[C@]1(C(=O)N2)[C@H](C(=O)N2CCN(c3ncccn3)CC2)[C@H]2C(=O)O[C@H](c3ccccc3)[C@H](c3ccccc3)N2[C@@H]1c1ccc(OCCO)cc1`: -0.0553. Same read-out and setting: the result for `CN(C)C(=O)[C@@]1(Cc2ccccc2)COC(c2ccc(OCCCO)cc2)=N1` reads 0.0526; that for `CCN(CC)c1ccc(N2CC=CC34O[C@@H]5C=CCCOC(=O)C5[C@H]3C(=O)N(CCO)[C@@H]4C2=O)cc1` (stereo partly specified), -0.26; that for `C[C@@H]1ON(c2ccc(I)cc2)[C@H](c2ccc(OC(=O)OC(C)(C)C)cc2)[C@H]1C(=O)N1C(=O)OC[C@H]1Cc1ccccc1`, -0.0431. Regarding `COc1cc(CO)cc(I)c1O[C@H]1C=C(C(=O)NCCO)C[C@@H](NCC2CCCCC2)[C@@H]1O`, the composite z-score worked out at 0.0639. Consider `C=CCNC(=O)[C@@H]1[C@H]2C(=O)O[C@H](c3ccccc3)[C@H](c3ccccc3)N2[C@H](c2ccc(O)cc2)[C@@]12C(=O)Nc1ccc(C#CCC(C(=O)OC)C(=O)OC)cc12`, for which the composite z-score was -0.2. The compound `CCOC(=O)C1=C[C@@H](c2ccccc2)N(S(=O)(=O)c2ccc(C)cc2)[C@H]1c1ccccc1` had a composite z-score of -0.138. Still for that read-out and setting: the result for `[N-]=[N+]=NC[C@H](Cc1ccccc1)NC(=O)c1ccccc1` reads -0.0146; that for `COc1ccc(C(O)C2C=CC3C(=O)N(c4ccccc4)C(=O)C3N2Nc2ccccc2F)cc1` (stereo unspecified), 0.0062.

With `C#C[C@@H](CC)O[Si](C#CCCCC#N)(C(C)C)C(C)C`, the composite z-score worked out at 0.0483.

The compound `CCCCCCCCCCC(O)C1C=CC2C(=O)N(C)C(=O)C2N1Nc1cc(OC)c(OC)c(OC)c1` (stereo unspecified) displayed a composite z-score of -0.0398.

Consider `C=C[C@H](C)[C@H](OC(=O)Nc1ccc(OC)cc1)c1ccc(OCCO)cc1`, for which the composite z-score was -0.0553.

Regarding `COCCOC(=O)N1C(=O)[C@@]2(c3cc(C#CC4(O)CCCCCC4)ccc31)[C@H](c1ccc(OCCO)cc1)N1[C@H](c3ccccc3)[C@H](c3ccccc3)OC(=O)[C@H]1[C@@H]2C(=O)Nc1nc2ccccc2s1`, the composite z-score was 0.214. On the same count and under the same terms, the result for `O=c1cccc(-c2ccco2)o1` reads 0.0952. As for `CN(C)C(=O)[C@@]1(Cc2ccccc2N=[N+]=[N-])N=C(c2ccc(OCCCO)cc2)O[C@H]1c1ccccc1`, the composite z-score is -0.0022. The same measure, in the same setting: the result for `CC(C)[C@H]1NC(=O)[C@@]23C(=O)N[C@@H](Cc4ccccc4)C2[C@H](C)[C@@]2(C)O[C@H]2C3/C=C/CCC/C=C/CNC(=O)[C@H](Cc2ccccc2)NC1=O` (stereo partly specified) reads -0.156.

Consider `C=CCC(OC(C)=O)[C@@H]1[C@@H](N(Cc2cc3ccccc3o2)C(=O)c2ccc(-c3ccccc3)cc2)c2cc(OCCCO)ccc2N1C(=O)Cc1ccc(OC)cc1` (stereo partly specified), for which the composite z-score was -0.335. Turning to `[N-]=[N+]=NCc1ccccc1[C@H]1OC(c2ccc(OCCCO)cc2)=N[C@@]1(CCS(=O)(=O)c1ccccc1)C(=O)NCc1ccccc1`, the composite z-score was found to be 0.14.

`CC(=O)n1cc(C(O)C2C=CC3C(=O)N(c4ccccc4)C(=O)C3N2Nc2ccc(C(C)C)cc2)c2ccccc21` (stereo unspecified) yielded a composite z-score of 0.0328. Same read-out and setting: the result for `C=C(COC)C(=O)CC[C@H](OC(C)=O)c1ccc(OCCO)cc1` reads -0.0011.

As for `Cc1ccccc1C(O)C1C=CC2C(=O)NC(=O)C2N1Nc1ccc(Cl)cc1Cl` (stereo unspecified), the composite z-score was 0.0796.

A further assay is described as follows: probe aNog binding to arrayed compounds – biochemical, biotinylated probe, 635/667 nm fluorescence, primary screen (AID 1115).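 Note: probe is biotinylated aNog protein used at 0.15 µg/mL for 1 h at 4 C; z-score combines 667 nm fluorescence of each spot with its signal to noise.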 The settings on record: small-molecule microarray, higher = more signal.
`CCOC(=O)C1=CCC(c2ccco2)N(S(=O)(=O)c2ccc(C)cc2)C1` (stereo unspecified) returned a composite z-score of -0.423. On the same count and under the same terms, next, `COCCOC(=O)N1C(=O)[C@@]2(c3cc(C#CCC(C(=O)OC)C(=O)OC)ccc31)[C@H](C(=O)NC[C@H](O)c1ccccc1)[C@H]1C(=O)O[C@H](c3ccccc3)[C@H](c3ccccc3)N1[C@@H]2c1ccc(OCCO)cc1`: -0.367; `CCCNC(=O)[C@@]1(Sc2ccc(C)cc2)CC(=O)N(C(C)C)[C@@H]1c1ccc(CO)cc1I`: 0.909.

`COC(=O)[C@@]1(Cc2ccc(F)cc2)[C@H]2c3cc(C(=O)N4CCCC4)n(C)c3C[C@H]2CN1C(=O)c1ccccc1`: the composite z-score was 1.39. On the same count and under the same terms, next, `O=C1O[C@H](c2ccccc2)[C@H](c2ccccc2)N2[C@H]1[C@@H](C(=O)N1CCCCCCC1)[C@]1(C(=O)Nc3ccc(C#CC4(O)CCCCCC4)cc31)[C@H]2c1ccc(O)cc1`: 3.1; `O=C1O[C@H](c2ccccc2)[C@H](c2ccccc2)N2[C@H]1[C@@H](C(=O)O)[C@]1(C(=O)Nc3ccc(C#CC4(O)CCCCCC4)cc31)[C@H]2c1ccc(O)cc1`: -0.291; `COCCOC(=O)N1C(=O)[C@@]2(c3ccccc31)[C@H](c1ccccc1OCCO)N1[C@H](c3ccccc3)[C@H](c3ccccc3)OC(=O)[C@H]1[C@@H]2C(N)=O`: 0.389.

The compound `NC(=O)[C@@H]1[C@H]2C(=O)O[C@H](c3ccccc3)[C@H](c3ccccc3)N2[C@H](c2ccc(OCCO)cc2)[C@@]12C(=O)Nc1ccc(C#CCCO)cc12` yielded a composite z-score of -0.329.

`Cc1cccc([C@H]2C[C@H]3C(Br)=C[C@@H]2C(=O)[C@]32CO2)c1` yielded a composite z-score of -0.0784. Regarding `COc1ccc(C#Cc2ccc3c(c2)[C@]2(C(=O)N3)[C@H](C(=O)Nc3nc4ccccc4s3)[C@H]3C(=O)O[C@H](c4ccccc4)[C@H](c4ccccc4)N3[C@@H]2c2ccccc2OCCO)cc1`, the composite z-score is -0.273. Same read-out and setting: next, `C=CCNC(=O)[C@@H]1[C@H]2C(=O)O[C@H](c3ccccc3)[C@H](c3ccccc3)N2[C@H](c2ccc(OCCO)cc2)[C@@]12C(=O)N(C(=O)OCCOC)c1ccc(C#CCCO)cc12`: -0.519.

In turn, `COCC(=C=CC[C@@H](O)c1cccc(OCCO)c1)CCO` gave a composite z-score of -0.0987. On the same count and under the same terms, next, `COCCOC(=O)N1C(=O)[C@@]2(c3cc(C#CC4(O)CCCCCC4)ccc31)[C@H](C(=O)N1CCN(c3ncccn3)CC1)[C@H]1C(=O)O[C@H](c3ccccc3)[C@H](c3ccccc3)N1[C@@H]2c1ccccc1OCCO`: -0.263; `[N-]=[N+]=Nc1ccccc1C[C@]1(C(=O)O)N=C(c2ccc(OCCCO)cc2)O[C@H]1c1ccccc1N=[N+]=[N-]`: 2; `NC(=O)NCC#Cc1ccc2c(c1)[C@]1(C(=O)N2)[C@H](C(=O)N2CCN(c3ncccn3)CC2)[C@H]2C(=O)O[C@H](c3ccccc3)[C@H](c3ccccc3)N2[C@@H]1c1ccc(OCCO)cc1`: 0.833. Same read-out and setting: the result for `CN(C)C(=O)[C@@]1(Cc2ccccc2)COC(c2ccc(OCCCO)cc2)=N1` reads -0.646; that for `CCN(CC)c1ccc(N2CC=CC34O[C@@H]5C=CCCOC(=O)C5[C@H]3C(=O)N(CCO)[C@@H]4C2=O)cc1` (stereo partly specified), 2.13. Turning to `C[C@@H]1ON(c2ccc(I)cc2)[C@H](c2ccc(OC(=O)OC(C)(C)C)cc2)[C@H]1C(=O)N1C(=O)OC[C@H]1Cc1ccccc1`, the composite z-score was -0.321.

In the case of `COc1cc(CO)cc(I)c1O[C@H]1C=C(C(=O)NCCO)C[C@@H](NCC2CCCCC2)[C@@H]1O`, the composite z-score was -0.319. Still for that read-out and setting: the result for `C=CCNC(=O)[C@@H]1[C@H]2C(=O)O[C@H](c3ccccc3)[C@H](c3ccccc3)N2[C@H](c2ccc(O)cc2)[C@@]12C(=O)Nc1ccc(C#CCC(C(=O)OC)C(=O)OC)cc12` reads 0.187. `CCOC(=O)C1=C[C@@H](c2ccccc2)N(S(=O)(=O)c2ccc(C)cc2)[C@H]1c1ccccc1` gave a composite z-score of 1.13. For `[N-]=[N+]=NC[C@H](Cc1ccccc1)NC(=O)c1ccccc1`, the composite z-score is -0.293. Still for that read-out and setting: the result for `COc1ccc(C(O)C2C=CC3C(=O)N(c4ccccc4)C(=O)C3N2Nc2ccccc2F)cc1` (stereo unspecified) reads 0.853; that for `C#C[C@@H](CC)O[Si](C#CCCCC#N)(C(C)C)C(C)C`, -0.121.

For `CCCCCCCCCCC(O)C1C=CC2C(=O)N(C)C(=O)C2N1Nc1cc(OC)c(OC)c(OC)c1` (stereo unspecified), the composite z-score was found to be 0.837. The same measure, in the same setting: next, `C=C[C@H](C)[C@H](OC(=O)Nc1ccc(OC)cc1)c1ccc(OCCO)cc1`: -0.142; `COCCOC(=O)N1C(=O)[C@@]2(c3cc(C#CC4(O)CCCCCC4)ccc31)[C@H](c1ccc(OCCO)cc1)N1[C@H](c3ccccc3)[C@H](c3ccccc3)OC(=O)[C@H]1[C@@H]2C(=O)Nc1nc2ccccc2s1`: 0.721; `O=c1cccc(-c2ccco2)o1`: -0.0563. Same read-out and setting: next, `CN(C)C(=O)[C@@]1(Cc2ccccc2N=[N+]=[N-])N=C(c2ccc(OCCCO)cc2)O[C@H]1c1ccccc1`: -0.743; `CC(C)[C@H]1NC(=O)[C@@]23C(=O)N[C@@H](Cc4ccccc4)C2[C@H](C)[C@@]2(C)O[C@H]2C3/C=C/CCC/C=C/CNC(=O)[C@H](Cc2ccccc2)NC1=O` (stereo partly specified): -0.455; `C=CCC(OC(C)=O)[C@@H]1[C@@H](N(Cc2cc3ccccc3o2)C(=O)c2ccc(-c3ccccc3)cc2)c2cc(OCCCO)ccc2N1C(=O)Cc1ccc(OC)cc1` (stereo partly specified): -0.216. The same measure, in the same setting: next, `[N-]=[N+]=NCc1ccccc1[C@H]1OC(c2ccc(OCCCO)cc2)=N[C@@]1(CCS(=O)(=O)c1ccccc1)C(=O)NCc1ccccc1`: 0.543; `CC(=O)n1cc(C(O)C2C=CC3C(=O)N(c4ccccc4)C(=O)C3N2Nc2ccc(C(C)C)cc2)c2ccccc21` (stereo unspecified): 1.41; `C=C(COC)C(=O)CC[C@H](OC(C)=O)c1ccc(OCCO)cc1`: -0.0562. With `Cc1ccccc1C(O)C1C=CC2C(=O)NC(=O)C2N1Nc1ccc(Cl)cc1Cl` (stereo unspecified), the composite z-score is 0.879.
